Assay outcomes (PubChem)
HIF-2a inh = blocks HIF-2a reporter activity; AID 624352; 360,000 tested, 0.72% active; inhibition, % at 18.8 µM; 786-0 RCC cells HIF-2a reporter, luciferase luminescence, overnight;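 active = inhibition of the luminescence signal of 40% or more relative to plate controls, in a single-dose primary screen at 18.75 µM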
Peg3 promoter = reduces Peg3 promoter-driven luciferase expression in HeLa; inhibition, % at 20 µM; HeLa PEG-Prom luciferase reporter, luminescence, overnight; 360,000 tested, 1.7% active; AID 588405;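 active = inhibition of at least 50% at 20 µM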
TWEAK Fn14 block = blocks TWEAK-Fn14 interaction in a reporter cell assay; TWEAK-stimulated Fn14 reporter cells, luciferase luminescence, 8 h; 360,000 tested, 2% active; inhibition, % at 10 µM; in the data active = inhibition above about 50%
TROY signal inh = blocks TROY-dependent signaling in reporter cells; 360,000 tested, 0.98% active; inhibition, % at 10 µM; Q293 LMP1-TROYcd NF-kB luciferase reporter, 4 h;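 active = compounds whose plate-normalised and pattern-corrected inhibition of the luciferase reporter signal at the single screening dose is 50% or more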
KKLEB cytotox = counter-screen for CF NF-kB inhibitors: cytotoxicity; KKLEB CF airway cells viability, ATPlite luminescence, overnight; hits give low values; cells stimulated with P. aeruginosa culture filtrate; activity change (cytotoxicity), % at 5 µM; 360,000 tested, 0.36% active;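 active = corrected activity change at or below -50% at 5 µM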
CF NFkB inh = blocks PAF-induced NF-kB reporter in cystic fibrosis cells | AID 588850 | 360,000 tested, 0.86% active | inhibition, % at 5 µM | KKLEB NF-kB-GFP reporter, GFP fluorescence overnight;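 active = at least 50% inhibition at 5 µM, scaled per plate between neutral and stimulator controls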;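 also: PAF is a Pseudomonas aeruginosa culture filtrate used as stimulus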
Mdm2-MdmX confirm = confirmation of inhibitors of human Mdm2/MdmX interaction, set 2; inhibition, % at 8 µM; shares compounds with HIF-2a inh; 740 tested, 99% active; SaOS-2 split-luciferase Mdm2/MdmX complementation, luminescence;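 active = mean inhibition of the luminescence signal across two replicates at or above 26 percent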
Target sequence (O15151 whole entry, looked up): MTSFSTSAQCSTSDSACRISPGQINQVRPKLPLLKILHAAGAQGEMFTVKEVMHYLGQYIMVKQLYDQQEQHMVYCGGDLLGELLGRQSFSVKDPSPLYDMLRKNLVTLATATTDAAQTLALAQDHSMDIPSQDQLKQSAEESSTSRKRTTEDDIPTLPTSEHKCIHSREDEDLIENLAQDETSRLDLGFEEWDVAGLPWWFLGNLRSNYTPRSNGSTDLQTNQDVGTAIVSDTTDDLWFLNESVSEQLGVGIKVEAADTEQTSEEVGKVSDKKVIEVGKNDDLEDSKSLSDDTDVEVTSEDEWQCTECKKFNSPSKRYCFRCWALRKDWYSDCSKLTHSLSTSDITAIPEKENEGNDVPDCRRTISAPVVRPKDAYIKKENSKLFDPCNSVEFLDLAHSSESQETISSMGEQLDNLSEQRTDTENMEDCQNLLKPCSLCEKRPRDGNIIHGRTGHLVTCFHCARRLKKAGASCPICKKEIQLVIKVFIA
Target sequence (Q00987 whole entry, looked up): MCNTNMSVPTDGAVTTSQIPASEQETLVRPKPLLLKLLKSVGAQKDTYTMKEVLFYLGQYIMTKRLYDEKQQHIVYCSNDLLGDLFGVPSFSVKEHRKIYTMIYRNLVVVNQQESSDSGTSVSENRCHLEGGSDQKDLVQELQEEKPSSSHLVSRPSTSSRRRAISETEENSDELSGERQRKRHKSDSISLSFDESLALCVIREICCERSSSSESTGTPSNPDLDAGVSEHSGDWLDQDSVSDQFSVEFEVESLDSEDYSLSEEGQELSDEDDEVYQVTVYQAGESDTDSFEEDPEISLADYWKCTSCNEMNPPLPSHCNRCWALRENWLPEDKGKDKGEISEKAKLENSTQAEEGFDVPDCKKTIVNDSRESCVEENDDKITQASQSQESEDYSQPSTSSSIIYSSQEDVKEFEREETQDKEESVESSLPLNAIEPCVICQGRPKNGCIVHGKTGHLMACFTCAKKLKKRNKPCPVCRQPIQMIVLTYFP
HIF-2a inh conf = HIF-2a inhibition, single concentration confirmation; inhibition, % at 18.8 µM; shares compounds with HIF-2a inh; AID 651580; 1,800 tested, 56% active; 786-0 RCC cells, HIF-2a luciferase reporter luminescence, overnight;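 active = mean inhibition across four replicates of at least 40 percent at the single tested concentration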
HIF-1a counter = inhibits HIF-1a reporter, a counter-screen for HIF-2a inhibitors; shares compounds with HIF-2a inh; MiaPaCa-2 HIF-1a luciferase reporter, desferoxamine, overnight; inhibition, % at 18.8 µM; 1,800 tested, 72% active;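 active = mean inhibition of the reporter signal across four replicates at the single tested dose of 50% or more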
Hits are given with their value; - = inactive; . = no result shown. An excerpt weighted towards active compounds, which were near 4% of everything screened.

SMILES | HIF-2a inh | Peg3 promoter | TWEAK Fn14 block | TROY signal inh | KKLEB cytotox | CF NFkB inh | Mdm2-MdmX confirm | HIF-2a inh conf | HIF-1a counter
CCCOc1ccc(C(=O)C(CN2CCOCC2)c2ccccc2)cc1 (stereo not drawn) | 63 | 94 | - | - | - | - | . | - | 100
Cc1ccc(O)c(Nc2nc(-c3ccccc3)nc3ccccc23)c1 | - | - | - | - | - | - | . | . | .
O=C(Cn1ncc(Cl)c(Cl)c1=O)N1CCN(S(=O)(=O)c2ccc3ccccc3c2)CC1 | 95 | 106 | 97 | 67 | -68 | 82 | 102 | 96 | 105
O=C(N/N=C/c1ccc([N+](=O)[O-])o1)c1ccc2c(c1)OCO2 | 56 | - | - | - | - | - | . | 52 | 59
N#Cc1ccc(NC(=O)Nc2cccc(C#N)c2)cc1 | - | - | - | - | - | - | . | . | .
CCC1(CC)NC(=O)N(CC(=O)N2CCN(S(=O)(=O)c3cccc(F)c3)CC2)C1=O | - | - | - | - | - | - | . | . | .
COc1ccc(Cc2nnc(NC(=O)c3cccc([N+](=O)[O-])c3C)s2)cc1 | - | - | - | - | - | - | . | . | .
Cc1cccc(NC(=S)NCc2ccco2)n1 | - | - | - | - | - | - | . | . | .
CCN1CCN(c2ccc(S(=O)(=O)N3CCCCC3)cc2NC(=O)/C=C/c2ccc([N+](=O)[O-])cc2)CC1 | 87 | 76 | - | - | - | - | . | - | 101
N#C/C(=C\C=C\c1ccccc1[N+](=O)[O-])C(=O)NCc1ccccc1 | 81 | 105 | 88 | - | - | - | . | 61 | 102
Cc1ccc(/C=C2\SC(=S)N(CC(=O)Nc3cccnc3)C2=O)cc1 | - | - | - | - | - | - | . | . | .
CCn1c(SCC(=O)Nc2ccccc2OC)nc2ccccc2c1=O | - | - | - | - | - | - | . | . | .
CSC1=NC=C(C#N)C2=NC(c3c(Cl)cccc3Cl)NN12 (stereo not drawn) | 64.7 | - | - | - | - | - | . | - | -
O=C(CCc1nc2ccccc2c(=O)[nH]1)N1CCN(S(=O)(=O)c2ccccc2Br)CC1 | 48 | - | - | - | - | - | . | - | 89
CC(=O)/C=C\c1cn(-c2ncc(C(F)(F)F)cc2Cl)c2ccccc12 | 61 | - | - | - | - | - | . | - | -
CC1=CC(C)(C)Nc2ccc(OC(=O)c3ccco3)cc21 | 81 | - | 88 | - | - | - | . | 83 | 92
CCCCC1(CO)C(=O)N(c2ccccc2)N(c2ccccc2)C1=O | - | - | - | - | - | - | . | . | .
CCOc1ccc(CCNC(=O)C2CC(=O)N(c3ccccc3OCC)C2)cc1OCC (stereo not drawn) | - | - | - | - | - | - | . | . | .
COc1ccc(/C=N/Nc2cc(C)nc3ccc(OC)cc23)c(OC)c1 | 91.7 | 106.6 | 86.4 | 81.7 | - | - | 103.2 | . | .
COc1ccc(/C=C\C(=O)c2c(O)ccc3c(C)cc(=O)oc23)cc1OC | 55 | - | - | - | - | - | . | - | 85
Oc1ccc(N=Nc2ccc3c(c2)OCCO3)c2cccnc12 | - | - | - | 76 | - | - | 89 | . | .
COc1ccc(C(C)(C)C)cc1NC(=O)CCn1[nH]c(=O)ccc1=O | - | - | - | - | - | - | . | . | .
O=C1CCCc2[nH]c(-c3ccccc3)nc21 | - | - | - | - | - | - | . | . | .
COc1ccc(CN2C(=O)C(C)Nc3ncnc(N4CCc5ccccc5C4)c32)cc1 (stereo not drawn) | - | - | - | - | - | - | . | . | .
O=C(COC(=O)CCCOc1ccc(Cl)cc1Cl)NCc1ccccc1 | 64 | - | - | - | - | - | . | 63 | 54
SMILES | HIF-2a inh | Peg3 promoter | TWEAK Fn14 block | TROY signal inh | KKLEB cytotox | CF NFkB inh | Mdm2-MdmX confirm | HIF-2a inh conf | HIF-1a counter
O=C1/C(=C/c2ccc(C(=O)O)cc2)CCC/C1=C\c1ccc(C(=O)O)cc1 | - | - | - | - | - | - | . | . | .
CC(C)N(C(=S)Nc1cc(S(=O)(=O)N2CCOCC2)ccc1Cl)c1ccccc1 | - | - | - | - | - | - | . | . | .
Cc1cc(NC(=O)c2ccc([N+](=O)[O-])o2)ccc1NC(=O)c1ccco1 | 46.8 | 99.8 | - | - | - | 72.7 | . | - | 96.0
Cc1nc2nc(C)n(CCN3CCOCC3)c(=O)c2c(-c2cccc([N+](=O)[O-])c2)c1C(=O)CCCCCCCCCCN1CCC(c2ccccc2)(c2ccccc2)CC1 | 84 | 95 | 96 | - | - | - | . | - | 107
O=c1c(Cl)c(Cl)cnn1-c1ccccc1 | 94 | 115 | 91 | - | -81 | 97 | . | 98 | 104
Cc1ccc(-c2cc(C(=O)N3CC(C)CC(C)C3)c3ccccc3n2)o1 (stereo not drawn) | 44 | - | - | - | - | - | . | - | -
CCN(CC)c1ccc(C=Nc2cccc(S(=O)(=O)N3CCOCC3)c2)c(O)c1 | - | - | - | - | - | - | . | . | .
O=c1[nH]c(Nc2ccccn2)cc2ccccc12 | - | - | - | - | - | - | . | . | .
COC(=O)c1[nH]c2ccc(Br)cc2c1NC(=O)CN1CCN(C2CCCCC2)CC1 | 68 | 104 | - | - | - | - | 103 | - | 104
CC(=C/c1ccccc1)/C=N/NC(=O)c1ccccn1 | - | - | - | - | - | - | . | . | .
CC(OC(=O)c1ccc(S(C)(=O)=O)c([N+](=O)[O-])c1)C(=O)NC1C2CC3CC(C2)CC1C3 (stereo not drawn) | 93 | 95 | 102 | - | - | 95 | . | 87 | 100
CCOc1ccc(CCNC(=O)COC(=O)C2CCN(S(=O)(=O)c3ccc(C)c(C)c3)CC2)cc1OCC | - | - | - | - | - | - | . | . | .
CCOc1ccc(-c2noc(CCC(=O)O)n2)cc1 | 75 | - | 71 | - | - | - | . | 81 | 69
COc1ccc(C(=O)O/N=C(\N)Cc2ccc(Cl)cc2)cc1OC | 62 | 113 | 72 | - | - | - | . | - | -
O=C(Nc1ccccc1)NC1(C(=O)N2CCN(c3ncccn3)CC2)CCCCC1 | - | - | - | - | - | - | . | . | .
COc1cc(/C=C(/C(=O)c2cccs2)c2nc3ccccc3[nH]2)ccc1O | 68 | 103 | - | - | - | - | . | - | 104
COc1ccc(N2CCN(C(c3ccco3)c3sc4nc(C)nn4c3O)CC2)cc1 (stereo not drawn) | - | - | - | - | - | - | . | . | .
Cc1ccc(SC(CC(=O)c2ccc(F)cc2)C(=O)O)cc1 (stereo not drawn) | - | - | - | - | - | - | . | . | .
C=C1C(=O)[C@]23C[C@H]1CC[C@H]2[C@]1(C)[C@@H](OC(C)=O)CC[C@@](C)(C(=O)OC)[C@H]1C[C@@H]3OC(C)=O | 97 | 99 | 85 | - | -97 | 95 | . | 98 | 107
Nc1nc2ccc(S(=O)(=O)c3ccc4nc(N)sc4c3)cc2s1 | 48 | - | - | - | - | - | . | 41 | -
COc1ccc(C(=O)c2no[n+]([O-])c2C(=O)c2ccc(OC)cc2)cc1 | 65.0 | 65.8 | - | - | -79.6 | 90.2 | . | - | -
NC(=O)C1CCN(C(=O)c2cc3c(s2)CCCCC3)CC1 | - | - | - | - | - | - | . | . | .
COc1ccc(F)cc1S(=O)(=O)NCCN1CCOCC1 | - | - | - | - | - | - | . | . | .
CSc1nnc(NC(=O)c2nc(S(=O)(=O)Cc3cccc(C)c3)ncc2Cl)s1 | 73 | 101 | 94 | - | -50 | 90 | 103 | - | 107
